The panel holds about 83,000 compounds, 20% with a hit somewhere; the sample as a whole holds those more often.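 Percent growth is the endpoint: 0 to 100 indicates growth inhibition (40 means 60% inhibition), 0 means no net growth, and negative values indicate cell death.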 The source made the active and inactive calls. Rule for the calls: active = growth percent below 10; inactive = the rest.
Tests used:
Test in all cases: NCI-60 one-dose screen, 48 h (100 = growth as untreated, 0 = no growth, -100 = all killed)
Details in all cases: 10 µM unless noted
[1] = system: NCI-H23 lung
[2] = system: NCI-H322M lung
[3] = system: HOP-62 NSCLC
[4] = system: NCI-H460 lung
[5] = system: HOP-92 NSCLC
[6] = system: NCI-H522 lung
[7] = system: A549/ATCC NSCLC
[8] = system: 786-0 renal
[9] = system: DU-145 prostate
[10] = system: K-562 leukemia
[11] = system: MALME-3M melanoma
[12] = system: MDA-MB-231 breast
[13] = system: RXF 393 renal
[14] = system: SF-268 CNS
[15] = system: SF-295 CNS
[16] = system: SF-539 CNS
[17] = system: UACC-257 melanoma
[18] = system: M14 melanoma
[19] = system: HCT-15 colon

Measured: growth

COc1cc(/C=C/C(=O)c2ccc(Cl)cc2)cc(CN2CCCCC2)c1O
inactive: [1] 92.6% | [2] 91.6% | [3] 94.7% | [4] 94.3% | [5] 75.5% | [6] 77.2% | [7] 94.6% | [8] 91.6% | [9] 103% | [10] 70.4% | [11] 82.2% | [12] 83.2% | [13] 97.6% | [14] 91.1% | [15] 97.9% | [16] 92.1% | [17] 92.3% | [18] 91.4% | [19] 69.8%

C=C1C(=O)O[C@H]2[C@H]1CC/C(COC(=O)/C=C\C(=O)O)=C\CC[C@@]1(C)O[C@@H]21
inactive: [1] 98.9% | [2] 105% | [3] 99.2% | [4] 107% | [5] 108% | [6] 97.5% | [7] 105% | [8] 109% | [9] 112% | [10] 109% | [11] 99.8% | [12] 103% | [13] 111% | [14] 100% | [15] 96.7% | [16] 93.2% | [17] 99.8% | [18] 110% | [19] 105%

NCCCNc1nc2ccccc2c2c(=O)c3cc(F)ccc3sc12
inactive: [1] 70% | [2] 41.9% | [3] 32.8% | [11] 76.7% | [13] 41.9% | [14] 34.3% | [15] 85.9% | [16] 55.2% | [17] 68.1%
active: [4] -74.7% | [5] 8.11% | [6] -42.7% | [7] -29.3% | [8] 1.83% | [9] -22.8% | [10] -50.4% | [12] -53.1% | [18] -55.5% | [19] -49.3%

OCCNc1nc(Nc2ccc(C3=NN(c4cc(Cl)cc(Cl)c4)C(c4ccc(C(F)(F)F)cc4)C3)cc2)nc(N2CCOCC2)n1 (configuration not stated)
inactive: [1] 76% | [2] 80.3% | [3] 74.5% | [4] 46.4% | [5] 98.6% | [6] 85.3% | [7] 59.2% | [8] 42.7% | [9] 82.7% | [10] 53.9% | [11] 90% | [12] 59.7% | [13] 19.7% | [14] 74.1% | [15] 71% | [16] 54.3% | [17] 94.5% | [18] 90.5% | [19] 49.3%

COc1ccc(/C=C/C(=O)c2ccc3cc(OC)c(OC)cc3c2)cc1OC
inactive: [1] 51.7% | [2] 56% | [3] 36% | [4] 40.7% | [5] 51.4% | [6] 31.9% | [7] 19.5% | [8] 42.9% | [9] 46.7% | [11] 90.6% | [12] 101% | [13] 84.2% | [14] 70.7% | [15] 70.8% | [16] 23.5% | [17] 70.2% | [18] 64.2% | [19] 27.5%
active: [10] 8.48%

COc1ccc(CCN2C(=O)CCSC2=S)cc1OC
inactive: [1] 103% | [2] 101% | [3] 97.5% | [4] 102% | [5] 87% | [6] 48.3% | [7] 97.6% | [8] 44.2% | [9] 67.6% | [10] 80.9% | [11] 101% | [12] 106% | [13] 90.7% | [14] 97.1% | [15] 98.7% | [16] 89.7% | [17] 96.6% | [18] 105% | [19] 86.2%

CCCCCCCCCCCCCCn1cc(C2=C(c3coc4ccc(OC)cc34)C(=O)NC2=O)c2ccccc21
inactive: [1] 96% | [2] 99.7% | [3] 103% | [4] 98.5% | [5] 107% | [6] 90.3% | [7] 96.6% | [8] 97.6% | [9] 102% | [10] 121% | [11] 107% | [12] 111% | [13] 108% | [14] 98.8% | [15] 97.2% | [16] 103% | [17] 96.8% | [18] 98.7% | [19] 88.1%

COC(=O)c1c2c(c(C)[n+]([O-])c1C)C(=O)C(NCc1ccc(F)c(F)c1)=CC2=O
inactive: [2] 13.4% | [3] 33.1% | [5] 51.1% | [6] 22% | [8] 48.2% | [9] 42% | [10] 18.4% | [13] 32.2% | [14] 12% | [15] 18.2%
active: [1] -5.8% | [4] 4.7% | [7] 8.81% | [11] -70.8% | [12] -2.52% | [16] 2.45% | [17] -30% | [18] 4.33% | [19] 6.07%

From PubChem BioAssay (NCI)
